Bioassay records: PubChem BioAssay, National Center for Advancing Translational Sciences (NCATS)
Rango dissoc inh: inhibition of RanGTP-driven Rango-importin beta dissociation | Biochemical FRET Rango-importin beta, RanGTP-induced dissociation | Potency, µM (titrated, usually from 46.1 µM), for inactives: at the highest dose activity change, negative = inhibition | 340,000 compounds, 0.071% hits; calls by dose curve; note: potency is the fitted concentration of half-maximal effect; % of control where 0% means no effect; nearly all actives have a fitted effect of over 45% in size
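Rango FRET biosensor (snurportin-1 IBB flanked by N-terminal EYFP and C-terminal CFP10) at 0.1 uM, with 0.25 uM importin beta in PBS, 1mM DTT, 0.02% Tween-20, 0.1% BSA. 0.6 uM Ran, 2mM GTP and 0.2 uM RCC1 were then added for 45 min at room temperature. Inhibition read as loss of FRET rise.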
Rango-impB inh: inhibitors of Rango-importin beta complex formation | Rango CFP/YFP FRET sensor + importin beta, 45 min | 340,000 compounds, 0.031% hits | Q14974 | AID 540263 | Potency, µM (series often up to 92.2 µM), for the others: top-dose inhibition of complex formation; calls by dose curve;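 note: potency is the fitted concentration of half-maximal effect; 0% = DMSO wells and 100% = buffer wells lacking importin beta; nearly all actives have a fitted effect of over 15% in size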
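Inhibition scored from the CFP 486 nm/YFP 530 nm FRET ratio 45 min after adding 0.125 microM importin beta to 50 nM Rango biosensor preincubated 5 min with compound (room temperature, PBS with DTT, Tween-20, BSA). No-importin wells as positive control.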
PKM2 activator: activators of human pyruvate kinase M2; P14618; purified PKM2, Kinase-Glo ATP luminescence, activation; response scale: 0% is enzyme alone, no compound; Potency, µM (top dose mostly 57.5 µM), for the others: at the top dose activation, usual class: activators; 260,000 compounds, 0.34% hits; AID 1631; note: potency is the fitted concentration of half-maximal effect; % is set by controls: 0 for no effect and ±100 for the full control effect; nearly all actives have a fitted effect of over 55% in size
Target sequence (P14618 whole entry, looked up): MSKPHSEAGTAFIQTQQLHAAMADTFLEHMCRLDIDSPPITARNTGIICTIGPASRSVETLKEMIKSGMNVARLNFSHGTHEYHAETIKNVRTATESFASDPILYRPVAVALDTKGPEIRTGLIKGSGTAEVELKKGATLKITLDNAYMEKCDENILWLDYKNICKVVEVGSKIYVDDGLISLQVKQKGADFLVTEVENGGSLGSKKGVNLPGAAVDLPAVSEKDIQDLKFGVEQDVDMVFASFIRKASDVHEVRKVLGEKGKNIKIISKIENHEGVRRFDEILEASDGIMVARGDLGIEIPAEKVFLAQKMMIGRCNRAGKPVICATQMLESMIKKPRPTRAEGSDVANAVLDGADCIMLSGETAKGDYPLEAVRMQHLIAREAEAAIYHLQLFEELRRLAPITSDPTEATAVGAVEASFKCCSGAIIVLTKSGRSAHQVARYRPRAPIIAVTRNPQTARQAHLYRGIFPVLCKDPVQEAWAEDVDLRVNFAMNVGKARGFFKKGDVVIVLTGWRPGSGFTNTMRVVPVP
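Kinase-Glo luminescence reports ATP generated from ADP (0.1 mM) and PEP (0.5 mM) by purified hPK-M2 after 1 h at room temperature, pH 7.2 imidazole buffer; intermediate enzyme activity allows detecting inhibitors and activators.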
IL2 activator: activators of IL-2. IL-2 activation reporter assay, cell-based qHTS; stimulated with anti-CD3/CD4/CD28 beads; in transgenic mouse T cells. activation, % (series mostly up to about 46 µM). 360,000 compounds, 0.065% hits. AID 652025; in the data active = activation above about 50%; inconclusive = mostly about 30% to 49%; note: 0% is about no effect
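Unstimulated transgenic mouse T cells preincubated 60 min with compound, then stimulated with anti-CD3/anti-CD4-coated beads plus anti-CD28 for 18 h at 37 degrees C. IL-2 response read as EGFP and DsRed fluorescence by plate cytometry.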
AT treatment: candidate therapy for ataxia-telangiectasia; F2112 A-T fibroblasts, KAP-1 phosphorylation AlphaLISA; neocarzinostatin DNA damage 30 min before lysis; Potency, µM (titrated, usually from 57.5 µM), for inactives: at the highest dose activation, usual class: activators; 320,000 compounds, 0.19% hits; note: potency is the fitted concentration of half-maximal effect; % of control where 0% means no effect; nearly all actives have a fitted effect of over 45% in size
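hTERT-immortalized A-T patient fibroblasts (F2112), 500 cells/well in OPTI-MEM, 1% FBS, got compounds for 60 min, then NCS for 30 min at 37C. Lysates were then assayed for phospho-KAP-1 by AlphaLISA (anti-pKAP1 donor, anti-KAP1 acceptor beads), 6 hr at 25C.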
HeLa tox: HeLa cytotoxicity, CellTiter-Glo readout | AID 1898 | HeLa viability, CellTiter-Glo ATP luminescence, 24 h | activity change, negative = cytotoxicity, % at 57.5 µM | shares compounds with PKM2 activator | 230 tested, under 10 active; note: % of control where 0% means no effect
Numbers without * were called inactive. A selection: hits, their analogues and other compounds. The true share with any hit is near 0.59%. Unless noted, calls come from the whole dose curve; as a rule, active = well fitted curve in the direction sought with a large enough effect; inconclusive = small, poorly fitted or top-dose-only effect, or another doubt; inactive = no such curve, though single readings can be large; an effect the other way counts as inactive or inconclusive.

For COc1cc2c(s1)c1cnn(Cc3ccccc3F)c(=O)c1n2C the results were HeLa tox -12.
For Cc1ccc(S(=O)(=O)NCc2c(-c3ccccc3)noc2C)cc1 the results were Rango dissoc inh -15%, Rango-impB inh -3%, PKM2 activator inconclusive, IL2 activator -3 and AT treatment 1%.
For O=S(=O)(NCCO)c1ccc2c(c1)Cc1cc(S(=O)(=O)NCCO)ccc1-2 the results were Rango dissoc inh -5%, Rango-impB inh -4%, IL2 activator -2 and AT treatment 7%.
COc1ccc(CCN(C)C(=O)c2c(C)nn(-c3ccccc3)c2C)cc1OC was read as Rango dissoc inh 1%, Rango-impB inh 0%, PKM2 activator 0%, IL2 activator 0 and AT treatment 8%.
`CC(C)Sc1nc2c([nH]1)c(=N)ncn2Cc1ccccc1` gave Rango dissoc inh 7%, Rango-impB inh -6%, PKM2 activator 14µM*, IL2 activator 1, AT treatment 3% and HeLa tox -1.
O=C(/C=C/c1ccccc1)c1cc(Br)ccc(=O)c1O was read as Rango dissoc inh -16%, Rango-impB inh 2%, PKM2 activator -1%, IL2 activator -1 and AT treatment -12%.
Cc1ccc(S(=O)(=O)N2CCCN(S(=O)(=O)c3ccc4ccccc4c3)CC2)cc1 was read as Rango dissoc inh -2%, Rango-impB inh -1%, PKM2 activator 0.71µM*, IL2 activator -1, AT treatment 5% and HeLa tox -18.
For CN(C)CCCn1c2c(c(SCC(=O)Nc3ccc4c(c3)OCCO4)nc1=O)CCCC2 the results were IL2 activator -2.
`Cc1ccc(S(=O)(=O)N2CCN(S(=O)(=O)c3ccc4c(c3)OCCO4)CC2)cc1` gave Rango dissoc inh 6%, Rango-impB inh 3%, PKM2 activator inconclusive, IL2 activator 0 and AT treatment -10%.
COc1ccc(NS(=O)(=O)c2cccc(C(=O)N3CCN(Cc4ccc5c(c4)OCO5)CC3)c2)cc1 was read as Rango dissoc inh 32%, Rango-impB inh -3%, IL2 activator -3 and AT treatment 1%.
Screening CCCN1C(=O)S/C(=C\c2ccc(N3CCOCC3)cc2C)C1=O returned PKM2 activator -6% and AT treatment -2%.
`Cn1c(N)c(C(=O)CSc2ccc3c(c2)OCCO3)c(=O)n(C)c1=O` gave Rango dissoc inh -3%, Rango-impB inh -3%, PKM2 activator 3.5µM*, IL2 activator 1, AT treatment 3% and HeLa tox 1.
Screening CC(Oc1ccc(Br)cc1)C(=O)O/N=C(\N)c1ccncc1 (stereo unspecified) returned Rango dissoc inh 1%, Rango-impB inh 0%, PKM2 activator -1%, IL2 activator 0 and AT treatment 4%.
Screening O=S(=O)(c1c(F)cccc1F)C1CCN(S(=O)(=O)c2ccc3c(c2)OCCO3)CC1 returned Rango dissoc inh 1%, Rango-impB inh 0%, IL2 activator -2, AT treatment 5% and HeLa tox -9.
For COc1ccccc1NC(=O)CSc1nn2c(=O)c(C)nnc2s1 the results were Rango dissoc inh -5%, Rango-impB inh -2%, PKM2 activator -2%, IL2 activator 1 and AT treatment 6%.
Screening CC(C)(C)OC(=O)N1CCc2onc(-c3ccc(N)cc3)c2C1=O returned IL2 activator -1.
Screening N#CCNC(=O)C1CC(=O)N(CCc2ccc(F)cc2)C1 (stereo unspecified) returned Rango dissoc inh 12%, Rango-impB inh 5%, PKM2 activator -1%, IL2 activator 0 and AT treatment -4%.
For COC(=O)c1c(NC(=O)CCc2ccc(C)o2)sc(C)c1C the results were Rango dissoc inh 9%, Rango-impB inh inconclusive, PKM2 activator 7.9µM*, IL2 activator -3, AT treatment 31% and HeLa tox -1.
Screening Cc1nnc2sc(SCC(=O)Nc3nccs3)nn2c1=O returned Rango dissoc inh 11%, Rango-impB inh -2%, PKM2 activator 1.4µM*, IL2 activator 0, AT treatment 6% and HeLa tox 0.
Screening Cc1nc2ccc(S(=O)(=O)N3CCN(S(=O)(=O)c4c(F)cccc4F)CC3)cc2s1 returned HeLa tox -1.
O=S(=O)(c1ccc2c(c1)OCO2)N1CCN(S(=O)(=O)c2c(F)cccc2F)CC1 was read as HeLa tox inconclusive.
Cc1ccc2oc(C(=O)N(C)Cc3ccon3)c(C)c2c1 was read as Rango dissoc inh 2%, Rango-impB inh -3%, IL2 activator 3 and AT treatment -3%.
Screening CCc1[nH]nc(C(=O)NC2CCCN(Cc3ccccc3F)C2)c1C (stereo unspecified) returned Rango dissoc inh 11%, Rango-impB inh 7%, IL2 activator -3 and AT treatment 3%.
`CCC(C)n1c(SCC(=O)N(CC)c2c(N)n(Cc3ccccc3)c(=O)[nH]c2=O)nc2ccccc2c1=O` (stereo unspecified) gave Rango dissoc inh 16%, Rango-impB inh 1% and IL2 activator 0.
For CCOC(=O)c1c(NC(=O)CCc2ccc(CC)o2)sc(C)c1C the results were Rango dissoc inh 0%, Rango-impB inh 1%, PKM2 activator inconclusive, IL2 activator -1 and AT treatment 30%.
`O=S(=O)(NCC1CN(S(=O)(=O)c2c(F)cccc2F)C1)c1ccc2c(c1)OCCO2` gave Rango dissoc inh 14%, Rango-impB inh 1%, IL2 activator -4, AT treatment -5% and HeLa tox -6.
Screening C[C@H]1CN(S(=O)(=O)c2ccc3c(c2)OCCO3)CCN1S(=O)(=O)c1c(F)cccc1F returned Rango dissoc inh 3%, Rango-impB inh 1%, IL2 activator 1, AT treatment -2% and HeLa tox 4.
For N#Cc1cccc(-c2csc(C(O)c3ccc(F)cc3)n2)c1 (stereo unspecified) the results were IL2 activator 2.
Cc1nc(SCC(=O)Nc2sccc2C(N)=O)c2c(C)c(C)sc2n1 was read as IL2 activator -2.
Screening CCOc1cc(-c2noc(CCC(=O)Nc3cccnc3)n2)ccc1OC returned Rango dissoc inh -1%, Rango-impB inh -2%, PKM2 activator 1.4µM*, IL2 activator 0, AT treatment -24% and HeLa tox -4.
